Screening results deposited in PubChem by several laboratories.
A selection: hits, their analogues and other compounds. The true share with any hit is near 4.7%.
SARS 3CLpro inh: SARS-CoV 3CLpro protease inhibitors, primary screen, biochemical, quenched FRET; recombinant SARS-CoV 3CLpro, quenched FRET peptide cleavage; inhibition, % at 6 µM; Replicase polyprotein 1ab (Severe acute respiratory syndrome coronavirus), P0C6X7; 0.14% of 290,000 active; AID 1706, 2009; in the data active = inhibition above about 12%
CCHF vOTU inh: CCHFV vOTU protease inhibitors, primary screen, biochemical, Pep-AMC substrate, fluorescence | Crimean-Congo hemorrhagic fever virus L polyprotein viral ovarian tumor (vOTU) protease … | inhibition, % at 11.5 µM | 0.55% of 370,000 active | AID 651958, 2012; in the data active = inhibition above about 30%
GDH-TPI counter-1: GDH-TPI coupling enzyme inhibitors, primary screen, artefact control for M. tuberculosis FBA inhibitor project, biochemical, absorbance, full deck; GDH-TPI coupled enzyme counterscreen, NADH absorbance; inhibition, % at 4.8 µM; 1.2% of 360,000 active; AID 588335, 2011; in the data active = inhibition above about 30%
DUSP3 inh: VHR1 phosphatase inhibitors, primary screen, biochemical, absorbance, uHTS; 0.52% of 290,000 active; AID 1654, 2009; Dual specificity protein phosphatase 3 (Homo sapiens), P51452; recombinant VHR phosphatase, pNPP absorbance; inhibition, % at 13.3 µM; in the data active = inhibition above about 50%
Target sequence (P51452 whole entry, looked up): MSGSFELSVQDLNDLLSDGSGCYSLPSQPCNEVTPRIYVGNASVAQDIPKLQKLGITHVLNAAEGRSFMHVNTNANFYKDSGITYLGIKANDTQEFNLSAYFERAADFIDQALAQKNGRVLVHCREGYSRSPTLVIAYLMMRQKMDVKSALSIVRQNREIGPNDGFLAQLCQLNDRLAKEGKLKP
RecA intein inh: Mtb RecA intein splicing inhibitors, primary screen, biochemical, fluorescence, HTS. Protein RecA (Mycobacterium tuberculosis (strain ATCC 25618 / H37Rv)), P9WHJ3. cell-free RecA intein splicing. inhibition, % (no concentration beside the values). 0.75% of 290,000 active. AID 2221, 2009; in the data active = inhibition above about 30%
FBA Mtb inh: Mtb FBA enzyme inhibitors, primary screen, biochemical, fluorescence, strain H37Rv; 2.3% of 360,000 active; inhibition, % at 1 µM; purified M. tuberculosis FBA, fluorescence read-out; Fructose-bisphosphate aldolase (Mycobacterium tuberculosis (strain ATCC 25618 / H37Rv)), …
Target sequence (P9WQA3 whole entry, looked up): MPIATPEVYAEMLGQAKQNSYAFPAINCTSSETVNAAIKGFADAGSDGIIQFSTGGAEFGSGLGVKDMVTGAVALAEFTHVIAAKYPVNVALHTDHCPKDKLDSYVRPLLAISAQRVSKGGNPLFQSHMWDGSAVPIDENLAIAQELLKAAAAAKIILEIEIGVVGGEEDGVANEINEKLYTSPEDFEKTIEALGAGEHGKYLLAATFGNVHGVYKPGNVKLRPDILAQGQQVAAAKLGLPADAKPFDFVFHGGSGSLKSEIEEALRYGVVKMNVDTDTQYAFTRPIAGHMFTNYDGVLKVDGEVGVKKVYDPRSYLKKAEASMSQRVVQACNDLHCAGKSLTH
Mtb FBA inh conf: M. tuberculosis aldolase blockers, biochemical, fluorescence, strain H37Rv, confirmation | shares compounds with FBA Mtb inh | purified M. tuberculosis FBA, fluorescence read-out | inhibition, % at 1 µM | 78% of 5,600 active
GDH-TPI counter-2: GDH-TPI coupling enzyme inhibitors, artefact control for M. tuberculosis FBA inhibitor project, biochemical, fluorescence, high throughput | shares compounds with FBA Mtb inh | GDH-TPI coupled enzyme counterscreen | AID 652141, 2013 | inhibition, % at 1 µM | 81% of 5,600 active; in the data active = inhibition above about 10%
Large screens that a line does not name were inactive (follow-up assays come after a bar, where shown). Cut-off read from the data, not from the text of the source, unless noted: active = inhibition above about 27%; inactive = the rest.

COCC(C)NC(=O)c1ccccc1OC(C)=O (stereo unspecified)	FBA Mtb inh 34.8 | Mtb FBA inh conf 42.2 | GDH-TPI counter-2 37.5
Cc1cccc(NC(=O)Cn2c(O)c(N=NC(N)=S)c3ccccc32)c1	FBA Mtb inh 34.7 | Mtb FBA inh conf 187.4 | GDH-TPI counter-2 146.0
CC(=O)c1ccc(N2CCN(C(=O)CCC(=O)Nc3ccc4nc(N5CCN(C)CC5)cc(C)c4c3)CC2)cc1	none
CCOc1c2ccc(C(=O)NCCCCc3ccccc3)cc2nn1CC	FBA Mtb inh 47.9 | Mtb FBA inh conf inactive | GDH-TPI counter-2 inactive
CCCCNC(=O)NS(=O)(=O)c1ccc(NC(=O)CSc2nnc(-c3ccc(Cl)cc3)n2N)cc1	none (no result: SARS 3CLpro inh, GDH-TPI counter-1, DUSP3 inh, RecA intein inh, FBA Mtb inh)
Cc1ccccc1C(OCC(O)CN1CCN(CCO)CC1)c1ccccc1 (stereo unspecified)	none
Cc1ccc(Cn2c(NS(=O)(=O)c3ccccc3)nc3ccccc32)cc1	none
CCOC(=O)C1CCCN(S(=O)(=O)c2cc3[nH]c(=O)c(=O)[nH]c3cc2C)C1 (stereo unspecified)	FBA Mtb inh 47.5 | Mtb FBA inh conf 83.3 | GDH-TPI counter-2 58.2
CC(=O)Nc1cccc(-c2csc(N)n2)c1	none
COc1ccc(/C=C2/SC(=S)NC2=O)cc1OCc1ccccc1	none
Cc1cc(C)nc(Sc2ncnc3sc4c(c23)CCC4)n1	FBA Mtb inh 49 | Mtb FBA inh conf inactive | GDH-TPI counter-2 inactive
Cc1ccc(C(=O)CC(=O)c2ccccc2)cc1	none
CCOc1ccc(C(C(=O)NC(C)(C)C)N(CCOC)C(=O)CCC(=O)Nc2ccccn2)cc1 (stereo unspecified)	FBA Mtb inh 40 (no result: RecA intein inh) | Mtb FBA inh conf 60 | GDH-TPI counter-2 53
O=S1(=O)CC(O)C(O)CS1 (stereo unspecified)	none (no result: SARS 3CLpro inh, GDH-TPI counter-1, DUSP3 inh, RecA intein inh, FBA Mtb inh)
CCCN(CCC)Cc1cc(=O)oc2cc(OC)ccc12	FBA Mtb inh 51 (no result: SARS 3CLpro inh, GDH-TPI counter-1, DUSP3 inh, RecA intein inh) | Mtb FBA inh conf inactive | GDH-TPI counter-2 inactive
CC(C)Oc1ccc(CNC(=O)C2CCCN(S(=O)(=O)N3CCOCC3)C2)cc1 (stereo unspecified)	none
O=C(NC1CCCN(Cc2ccc(Cl)cc2)C1)c1ccoc1 (stereo unspecified)	none
O=c1ccc(Br)c[nH]1	none
Cc1ccc(S(=O)(=O)N2C[C@H]3C(=O)C[C@@H](c4ccccc4C)N(S(=O)(=O)c4ccc(C)cc4)[C@H]3C[C@H]2c2ccccc2)cc1	none (no result: SARS 3CLpro inh, GDH-TPI counter-1, DUSP3 inh, RecA intein inh)
O=C(Nc1ccc(F)cc1)c1ccc2snnc2c1	FBA Mtb inh 45.6 | Mtb FBA inh conf 121.5 | GDH-TPI counter-2 114.2
CCOCCCNC(=S)Nc1ccc2nc(N3CCOCC3)cc(C)c2c1	FBA Mtb inh 32 | Mtb FBA inh conf active | GDH-TPI counter-2 active
CCOC(=O)c1cnc(Cc2ccccc2)[nH]c1=O	none
Cc1ccc(Sc2ccc(NC(=O)CCN3C(=O)NC4(CCCC4)C3=O)cc2)c(C)c1	none (no result: SARS 3CLpro inh, DUSP3 inh, RecA intein inh)
CC1Cc2ccccc2N1C(=O)CCS(=O)(=O)c1ccc2c(c1)NC(=O)CS2 (stereo unspecified)	none
CN(Cc1ccccc1)C(=O)[C@@H]1CCCN1C(=O)OC(C)(C)C	none (no result: SARS 3CLpro inh, GDH-TPI counter-1, DUSP3 inh, RecA intein inh, FBA Mtb inh)
COCc1cc(N2CCN(C(=O)OC(C)(C)C)C[C@H]2C)ccc1N1CCN(Cc2ccccc2)[C@H](C)C1	none (no result: SARS 3CLpro inh, GDH-TPI counter-1, DUSP3 inh, RecA intein inh, FBA Mtb inh)
Cc1nc(-c2cccc3ccccc23)ccc1C(=O)O	FBA Mtb inh 40.6 | Mtb FBA inh conf 75.0 | GDH-TPI counter-2 67.0
COc1ccc(C2C(C#N)=C(N)OC3=C2C(=O)CC(C)(C)C3)cc1Cn1nc(C)c([N+](=O)[O-])c1C (stereo unspecified)	FBA Mtb inh 39.3 | Mtb FBA inh conf 54.1 | GDH-TPI counter-2 46.8
COc1ccccc1C(=O)NCCC(=O)NC1CCC(C)CC1 (stereo unspecified)	none (no result: SARS 3CLpro inh, DUSP3 inh, RecA intein inh)
COc1ccc(CCNc2ncnc3c2[nH]c2cc(OC)c(OC)cc23)cc1OC	FBA Mtb inh 68.1 | Mtb FBA inh conf 112.1 | GDH-TPI counter-2 101.1
COc1ccccc1-c1nnc(Nc2nc3c(OC)cccc3s2)o1	GDH-TPI counter-1 43, FBA Mtb inh 33 | Mtb FBA inh conf 40 | GDH-TPI counter-2 41
O=C(CN1C(=O)/C(=C\c2cccc(Br)c2)Oc2ccccc21)NCCCN1CCOCC1	FBA Mtb inh 33.4 | Mtb FBA inh conf 161.8 | GDH-TPI counter-2 130.4
CCC(=O)N(CCc1ccccc1)Cc1cc2cc3c(cc2[nH]c1=O)OCO3	FBA Mtb inh 39.9 | Mtb FBA inh conf 36.3 | GDH-TPI counter-2 26.4
Cc1cc(N2CCOCC2)nc2ccc(NC(=O)CCC(=O)N3CCN(c4cccc(C(F)(F)F)c4)CC3)cc12	FBA Mtb inh 35.0 | Mtb FBA inh conf 54.4 | GDH-TPI counter-2 40.4
Oc1ccc(Cl)cc1CNc1cnc2ccccc2c1	FBA Mtb inh 34.5 | Mtb FBA inh conf active | GDH-TPI counter-2 169.5
CCCCN1C(=O)C(CC(=O)NCCc2ccccn2)CC(C(=O)N(CC)CC)=C1C (stereo unspecified)	none (no result: SARS 3CLpro inh, DUSP3 inh, RecA intein inh)
O=c1[nH]c2cc3c(cc2cc1CN(CC1CCCO1)S(=O)(=O)c1ccccc1)OCCO3 (stereo unspecified)	FBA Mtb inh 28.4 | Mtb FBA inh conf inactive | GDH-TPI counter-2 inactive
CC(OC(=O)c1ccccc1NCc1ccco1)C(=O)Nc1ncc(Cl)cc1Cl (stereo unspecified)	FBA Mtb inh 57 | Mtb FBA inh conf inactive | GDH-TPI counter-2 inactive
COc1cc(CN2C[C@@H](CO)O[C@@H](n3cnc4c(Nc5ccccc5)ncnc43)C2)cc(OC)c1OC	none (no result: SARS 3CLpro inh, DUSP3 inh, RecA intein inh)
CCOC(=O)c1cc2c(=O)n3ccccc3nc2n(CCOC)c1=NC(=O)c1c(-c2c(F)cccc2Cl)noc1C	GDH-TPI counter-1 37, FBA Mtb inh 49 | Mtb FBA inh conf 178 | GDH-TPI counter-2 166
CCCC(=O)N1CCC1(C)C(=O)Nc1ccc2nccnc2c1 (stereo unspecified)	FBA Mtb inh 43.0 (no result: SARS 3CLpro inh, DUSP3 inh, RecA intein inh) | Mtb FBA inh conf 45.4 | GDH-TPI counter-2 23.8
C=C(C)COC(=O)C1CC2OC2CC1C(=O)OCC(=C)C (stereo unspecified)	none (no result: SARS 3CLpro inh, DUSP3 inh, RecA intein inh)
CC(=O)Nc1nc2cc3c(cc2s1)OCO3	none
C=C(C)C1CC=C(C)/C(=N\NC(=O)CCc2ccccc2)C1 (stereo unspecified)	none
CNC(=O)c1ccc(-c2ccc(F)cc2)s1	FBA Mtb inh 40.6 | Mtb FBA inh conf 115.3 | GDH-TPI counter-2 95.2
O=C(c1cccs1)N1CCc2c([nH]c3ccccc23)C1c1ccccn1 (stereo unspecified)	FBA Mtb inh 33.8 | Mtb FBA inh conf inactive | GDH-TPI counter-2 inactive
CC1=C(C#N)C(c2cccnc2)C2=C(CC(c3ccc(Cl)cc3)CC2=O)N1 (stereo unspecified)	FBA Mtb inh 70.2 | Mtb FBA inh conf inactive | GDH-TPI counter-2 inactive
O=C(N[C@H](Cc1ccccc1)C(=O)N1CCN(c2ncccn2)CC1)[C@H]1O[C@@H](n2ccc(=O)[nH]c2=O)[C@H](O)[C@@H]1O	none (no result: SARS 3CLpro inh, GDH-TPI counter-1, DUSP3 inh, RecA intein inh, FBA Mtb inh)
Nc1ccc[n+](Cc2ccccn2)c1	FBA Mtb inh 61 | Mtb FBA inh conf inactive | GDH-TPI counter-2 inactive
O=c1cc(-c2cccs2)oc2ccc(Cl)cc12	GDH-TPI counter-1 37.6, FBA Mtb inh 37.8 | Mtb FBA inh conf 155.8 | GDH-TPI counter-2 119.5
COc1ccccc1CN1CCC(n2nccc2NC(=O)CCc2ccccc2)CC1	none
COc1ccc(S(=O)(=O)Nc2cc(C(C)C)c(O)cc2C)cc1	none
